Data taken from PMC5700166.

Assays:
GST-Dm-Relish = target: T1, GST-Dm-Relish (Drosophila melanogaster, UniProt Q94527 99-473); experiment: protein-binding microarray (PBM); PBM: ~300 nM protein, 6 mM HEPES pH 7.8, 80 mM KCl, 0.5 mM EDTA, 0.5 mM EGTA, 6% glycerol, 35 ng/ul poly-dIdC, 1% milk, 1 h, room temperature; Ap Aiptasia and Nv Nematostella (sea anemones) / Co Capsaspora / Aq Amphimedon (sponge) / Dm Drosophila / Hu human; RHD is the Rel homology domain; high values mean tight binding; details: dsDNA, one strand shown
T1 sequence: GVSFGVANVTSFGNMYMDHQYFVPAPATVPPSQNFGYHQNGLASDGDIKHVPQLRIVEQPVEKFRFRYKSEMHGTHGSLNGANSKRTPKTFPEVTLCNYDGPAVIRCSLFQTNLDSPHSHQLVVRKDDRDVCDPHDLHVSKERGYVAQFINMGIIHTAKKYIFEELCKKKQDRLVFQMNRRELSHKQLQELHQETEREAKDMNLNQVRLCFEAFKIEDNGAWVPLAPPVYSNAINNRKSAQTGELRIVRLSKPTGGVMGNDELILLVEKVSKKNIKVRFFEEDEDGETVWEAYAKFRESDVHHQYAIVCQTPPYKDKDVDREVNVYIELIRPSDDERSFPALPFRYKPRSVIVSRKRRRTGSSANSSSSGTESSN

GST-Aq-NF-kB = target: T2, GST-Aq-NF-kB (Amphimedon queenslandica, UniProt A9Y5G7 2-389); experiment: as above; details: dsDNA, one strand shown
T2 sequence: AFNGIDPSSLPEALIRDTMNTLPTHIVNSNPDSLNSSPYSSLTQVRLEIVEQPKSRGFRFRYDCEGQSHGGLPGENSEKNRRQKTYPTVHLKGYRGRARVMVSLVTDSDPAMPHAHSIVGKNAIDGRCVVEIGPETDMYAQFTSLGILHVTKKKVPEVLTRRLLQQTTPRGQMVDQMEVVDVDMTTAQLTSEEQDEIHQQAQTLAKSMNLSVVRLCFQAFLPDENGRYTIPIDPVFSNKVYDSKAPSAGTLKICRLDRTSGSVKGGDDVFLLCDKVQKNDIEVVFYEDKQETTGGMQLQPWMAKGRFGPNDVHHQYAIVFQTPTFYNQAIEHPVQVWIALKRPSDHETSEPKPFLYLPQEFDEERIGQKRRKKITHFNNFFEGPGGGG

Row | Sequence | binding signal (GST-Dm-Relish) | binding signal (GST-Aq-NF-kB)
1 | CCGATTAACATCAGGTTCTTACCTGATGTTAATCGGGTCTTGATTCGCTTGACGCTGCTG | 1.79 z-score | 1.38 z-score
2 | CCGATTAACATCACGGAATTCCGTGATGTTAATCGGGTCTTGATTCGCTTGACGCTGCTG | 1.22 z-score | 1.25 z-score
3 | CCGATTAACATCAGGAAAAACCATGATGTTAATCGGGTCTTGATTCGCTTGACGCTGCTG | 2.39 z-score | 2.94 z-score
4 | CCGATTAACATCAAGTACTTTCCTGATGTTAATCGGGTCTTGATTCGCTTGACGCTGCTG | 5.26 z-score | 1.81 z-score
5 | CCGATTAACATCAACGGAATTCCTGATGTTAATCGGGTCTTGATTCGCTTGACGCTGCTG | 2.11 z-score | 1.66 z-score
6 | CCGATTAACATCAGAAAATTTCCTGATGTTAATCGGGTCTTGATTCGCTTGACGCTGCTG | 1.75 z-score | 2.09 z-score
7 | CCGATTAACATCAGGGATGCCCATGATGTTAATCGGGTCTTGATTCGCTTGACGCTGCTG | 6.66 z-score | 2.22 z-score
8 | CCGATTAACATCACGGAATTGCCTGATGTTAATCGGGTCTTGATTCGCTTGACGCTGCTG | 1.01 z-score | 1.14 z-score
9 | CCGATTAACATCAGGAATTCCAATGATGTTAATCGGGTCTTGATTCGCTTGACGCTGCTG | 2.77 z-score | 1.38 z-score
10 | CCGATTAACATCAAAAATTCCTATGATGTTAATCGGGTCTTGATTCGCTTGACGCTGCTG | 1.74 z-score | 1.2 z-score
11 | CCGATTAACATCACGGAAACTCCTGATGTTAATCGGGTCTTGATTCGCTTGACGCTGCTG | 1.23 z-score | 3.4 z-score
12 | CCGATTAACATCAAGGATTTTCCTGATGTTAATCGGGTCTTGATTCGCTTGACGCTGCTG | 1.44 z-score | 3.08 z-score
13 | CCGATTAACATCACGAAAATTCCTGATGTTAATCGGGTCTTGATTCGCTTGACGCTGCTG | 1.12 z-score | 1.41 z-score
14 | CCGATTAACATCAAAGAAATTCCTGATGTTAATCGGGTCTTGATTCGCTTGACGCTGCTG | 1.96 z-score | 1.44 z-score
15 | CCGATTAACATCAGGTCTTTCCATGATGTTAATCGGGTCTTGATTCGCTTGACGCTGCTG | 1.02 z-score | 1.55 z-score
16 | CCGATTAACATCAGGAATTTCTATGATGTTAATCGGGTCTTGATTCGCTTGACGCTGCTG | 1.28 z-score | 1.23 z-score
17 | CCGATTAACATCACGGGCATTCCTGATGTTAATCGGGTCTTGATTCGCTTGACGCTGCTG | 2.37 z-score | 3.21 z-score
18 | CCGATTAACATCAGGAAACCCACTGATGTTAATCGGGTCTTGATTCGCTTGACGCTGCTG | 3.86 z-score | 1.01 z-score
19 | CCGATTAACATCACGTAATTTCCTGATGTTAATCGGGTCTTGATTCGCTTGACGCTGCTG | 1.85 z-score | 1.14 z-score
20 | CCGATTAACATCAGGTTTTTCCATGATGTTAATCGGGTCTTGATTCGCTTGACGCTGCTG | 2.68 z-score | 2.64 z-score
21 | CCGATTAACATCAGGACATCCCATGATGTTAATCGGGTCTTGATTCGCTTGACGCTGCTG | 3.93 z-score | 2.15 z-score
22 | CCGATTAACATCACGTGGTTTCCTGATGTTAATCGGGTCTTGATTCGCTTGACGCTGCTG | 3.67 z-score | 1.63 z-score

Row | Sequence | binding signal (GST-Dm-Relish) | binding signal (GST-Aq-NF-kB)
23 | CCGATTAACATCACGGAAATTCCTGATGTTAATCGGGTCTTGATTCGCTTGACGCTGCTG | 1.83 z-score | 4.88 z-score
24 | CCGATTAACATCAAAAAACTTCCTGATGTTAATCGGGTCTTGATTCGCTTGACGCTGCTG | 1.56 z-score | 1.4 z-score
25 | CCGATTAACATCACGGACTTTCCTGATGTTAATCGGGTCTTGATTCGCTTGACGCTGCTG | 2.95 z-score | 5.31 z-score
26 | CCGATTAACATCAGGAAAGTCCATGATGTTAATCGGGTCTTGATTCGCTTGACGCTGCTG | 3.2 z-score | 3.71 z-score
27 | CCGATTAACATCAGGAAAGGCCATGATGTTAATCGGGTCTTGATTCGCTTGACGCTGCTG | 1.29 z-score | 1.31 z-score
28 | CCGATTAACATCAGGAATTTCCATGATGTTAATCGGGTCTTGATTCGCTTGACGCTGCTG | 2.65 z-score | 3.89 z-score
29 | CCGATTAACATCAAAAAATTCCTTGATGTTAATCGGGTCTTGATTCGCTTGACGCTGCTG | 2.73 z-score | 2.21 z-score
30 | CCGATTAACATCAGGTAAGTCCATGATGTTAATCGGGTCTTGATTCGCTTGACGCTGCTG | 1.83 z-score | 2.33 z-score
31 | CCGATTAACATCAGGAAATACCATGATGTTAATCGGGTCTTGATTCGCTTGACGCTGCTG | 3.07 z-score | 3.27 z-score
32 | CCGATTAACATCACTGGAATTCCTGATGTTAATCGGGTCTTGATTCGCTTGACGCTGCTG | 2.95 z-score | 1.7 z-score
33 | CCGATTAACATCAAAAATTTCCGTGATGTTAATCGGGTCTTGATTCGCTTGACGCTGCTG | 1.61 z-score | 2.63 z-score
34 | CCGATTAACATCACGGAAAATCCTGATGTTAATCGGGTCTTGATTCGCTTGACGCTGCTG | 1.04 z-score | 3.9 z-score
35 | CCGATTAACATCAGGAATTCCACTGATGTTAATCGGGTCTTGATTCGCTTGACGCTGCTG | 3.07 z-score | 1.57 z-score
36 | CCGATTAACATCACGGAAACTACTGATGTTAATCGGGTCTTGATTCGCTTGACGCTGCTG | 1.84 z-score | 1.46 z-score
37 | CCGATTAACATCACAAAATTTCCTGATGTTAATCGGGTCTTGATTCGCTTGACGCTGCTG | 1.74 z-score | 1.72 z-score
38 | CCGATTAACATCACGGAAAAACCTGATGTTAATCGGGTCTTGATTCGCTTGACGCTGCTG | 2.16 z-score | 3.55 z-score
39 | CCGATTAACATCAAAAATTTCCTTGATGTTAATCGGGTCTTGATTCGCTTGACGCTGCTG | 1.94 z-score | 2.1 z-score
40 | CCGATTAACATCAAGGAAACTCCTGATGTTAATCGGGTCTTGATTCGCTTGACGCTGCTG | 1.12 z-score | 2.64 z-score
41 | CCGATTAACATCAGAGGAATTCCTGATGTTAATCGGGTCTTGATTCGCTTGACGCTGCTG | 2.63 z-score | 2.12 z-score
42 | CCGATTAACATCAGGATTTTCCATGATGTTAATCGGGTCTTGATTCGCTTGACGCTGCTG | 1.28 z-score | 2.57 z-score
43 | CCGATTAACATCACGGAATTCCATGATGTTAATCGGGTCTTGATTCGCTTGACGCTGCTG | 1.4 z-score | 1.3 z-score
44 | CCGATTAACATCAGGATTTTTTATGATGTTAATCGGGTCTTGATTCGCTTGACGCTGCTG | 2.63 z-score | 1.59 z-score

Row | Sequence | binding signal (GST-Dm-Relish) | binding signal (GST-Aq-NF-kB)
45 | CCGATTAACATCACAGGGTTTCCTGATGTTAATCGGGTCTTGATTCGCTTGACGCTGCTG | 2.82 z-score | 1.57 z-score
46 | CCGATTAACATCAGGAAATCCACTGATGTTAATCGGGTCTTGATTCGCTTGACGCTGCTG | 2.24 z-score | 1.15 z-score
47 | CCGATTAACATCAATAAAATTCCTGATGTTAATCGGGTCTTGATTCGCTTGACGCTGCTG | 1.81 z-score | 1.79 z-score
48 | CCGATTAACATCACGGAAACCACTGATGTTAATCGGGTCTTGATTCGCTTGACGCTGCTG | 3.59 z-score | 1.46 z-score
49 | CCGATTAACATCAGGAATCTCCATGATGTTAATCGGGTCTTGATTCGCTTGACGCTGCTG | 1.01 z-score | 1.6 z-score
50 | CCGATTAACATCACCGGATTTCCTGATGTTAATCGGGTCTTGATTCGCTTGACGCTGCTG | 1.86 z-score | 1.54 z-score
51 | CCGATTAACATCAGAGGATTTCCTGATGTTAATCGGGTCTTGATTCGCTTGACGCTGCTG | 1.74 z-score | 1.55 z-score
52 | CCGATTAACATCAAAAAAAATCCTGATGTTAATCGGGTCTTGATTCGCTTGACGCTGCTG | 3.09 z-score | 2.68 z-score
53 | CCGATTAACATCACGGAAAGTACTGATGTTAATCGGGTCTTGATTCGCTTGACGCTGCTG | 4.11 z-score | 2.92 z-score
54 | CCGATTAACATCACAGGATTTCCTGATGTTAATCGGGTCTTGATTCGCTTGACGCTGCTG | 1.81 z-score | 1.18 z-score
55 | CCGATTAACATCAGCGGAAATCCTGATGTTAATCGGGTCTTGATTCGCTTGACGCTGCTG | 1.26 z-score | 1.07 z-score
56 | CCGATTAACATCACCGGAAATCCTGATGTTAATCGGGTCTTGATTCGCTTGACGCTGCTG | 2.06 z-score | 2.27 z-score
57 | CCGATTAACATCAGGAAATTACATGATGTTAATCGGGTCTTGATTCGCTTGACGCTGCTG | 5.09 z-score | 1.17 z-score
58 | CCGATTAACATCAGGAATTCCGATGATGTTAATCGGGTCTTGATTCGCTTGACGCTGCTG | 2.4 z-score | 1.28 z-score
59 | CCGATTAACATCAAAGGAATTCCTGATGTTAATCGGGTCTTGATTCGCTTGACGCTGCTG | 3.78 z-score | 2.38 z-score
60 | CCGATTAACATCAGGAGTTTCCATGATGTTAATCGGGTCTTGATTCGCTTGACGCTGCTG | 1.28 z-score | 2.43 z-score
61 | CCGATTAACATCAAAGGATTTCCTGATGTTAATCGGGTCTTGATTCGCTTGACGCTGCTG | 1.74 z-score | 1.01 z-score
62 | CCGATTAACATCAGAAAATTCCATGATGTTAATCGGGTCTTGATTCGCTTGACGCTGCTG | 1.53 z-score | 1.51 z-score
63 | CCGATTAACATCAAAAAAAGTACTGATGTTAATCGGGTCTTGATTCGCTTGACGCTGCTG | 7.01 z-score | 1.54 z-score
64 | CCGATTAACATCACGGGCATCCCTGATGTTAATCGGGTCTTGATTCGCTTGACGCTGCTG | 5.06 z-score | 3.09 z-score
65 | CCGATTAACATCAAAAAATTCCATGATGTTAATCGGGTCTTGATTCGCTTGACGCTGCTG | 2.59 z-score | 1.71 z-score
